Source: PubChem BioAssay (NCATS)
Results filed as inconclusive are left out. The source made the active and inactive calls. The call rests on the fitted dose curve; in most records, active means well fitted curve in the direction sought with a large enough effect; inconclusive means small, poorly fitted or top-dose-only effect, or another doubt; inactive means no such curve, though single readings can be large; an effect the other way counts as inactive or inconclusive.

Tests used:
[1] = biological target: Phospholipid hydroperoxide glutathione peroxidase GPX4 (Homo sapiens) (UniProt P36969); assay: Primary qHTS Assay for Inhibitors of Recombinant Selenoprotein Glutathione Peroxidase 4 (GPX4) (AID 1845192); further: nearly all actives have a fitted effect of over 65% in size; further: potency means the concentration at half of the fitted maximal effect; on activity change, negative = inhibition: series mostly up to about 50 µM; on the % scale 0 is the no-effect control and ±100 the full control effect
Chain of Phospholipid hydroperoxide glutathione peroxidase GPX4 (Homo sapiens) (P36969 whole entry, looked up): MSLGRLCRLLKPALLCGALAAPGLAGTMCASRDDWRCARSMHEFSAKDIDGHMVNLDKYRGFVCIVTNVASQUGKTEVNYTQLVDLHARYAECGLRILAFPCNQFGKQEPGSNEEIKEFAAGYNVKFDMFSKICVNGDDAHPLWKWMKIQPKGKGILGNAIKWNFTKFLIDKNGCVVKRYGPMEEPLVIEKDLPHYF
Outline: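 NADPH consumption, followed by fluorescence at 340/450 nm between 0 and 15 min, reports GPX4 activity via coupled glutathione reductase (100 nM). Enzyme 200 nM was pre-exposed to compound 30 min; 0.5 mM cumene hydroperoxide and 1 mM GSH served as substrates.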

[2] = biological target: Luciferin 4-monooxygenase (Photinus pyralis) (UniProt P08659); assay: Primary firefly luciferase (FLuc) qHTS assay for identification of artifact compounds. (AID 1845220); further: nearly all actives have a fitted effect of over 60% in size; further: potency means the concentration at half of the fitted maximal effect;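 on activity change, negative = inhibition: series mostly up to about 54 µM; plate controls were DMSO vehicle for no effect and no enzyme for full effect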
Outline: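 Compounds sat 15 min at room temperature with 10 uM luciferin and 10 uM ATP (pH 7.6 Tris acetate). Firefly luciferase (10 nM final) was then added, and luminescence was read 5 min later. Data normalized to no-enzyme and DMSO controls were Hill-fitted.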

[3] = Primary fluorescence-based thiol-reactive (MSTI) qHTS assay for identification of artifact compounds. (AID 1845221); further: nearly all actives have a fitted effect of over 65% in size; further: potency means the concentration at half of the fitted maximal effect;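 on activity change, negative = thiol reactive: series mostly up to about 54 µM; thiol-reactive compounds lower the probe fluorescence signal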
Outline: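 Thiol-reactive compounds detected by quenching of 4 uM MSTI fluorescence (525/598 nm) after 1 h room-temperature dark incubation in PBS pH 7.4, 2% DMSO. qHTS titration; percent inhibition Hill-fitted against Acetyl-MSTI/MSTI controls.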

[4] = tested on: Nanoluciferase (engineered Oplophorus gracilirostris luciferase); assay: Primary Nanoluciferase (NLuc) qHTS assay for identification of artifact compounds. (AID 1845222);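 further: series mostly up to about 54 µM; 0% = DMSO and -100% = no enzyme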
Outline: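 Luminescence from secreted NLuc (filtered, 1:55-diluted S16 cell medium) read 5 min after Nano-Glo substrate; compounds preincubated 15 min, RT. Hill fits of inhibition normalized to DMSO and no-enzyme.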

[5] = Primary redox qHTS assay for identification of artifact compounds. (AID 1845223);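 further: 0% = DMSO and 100% = reference compound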
Outline: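 Amplex Red (25 uM) and HRP (250 mU/mL) in HBSS, with compounds for 15 min, then 250 uM DTT for 30 min, room temperature, dark. Fluorescence 525/598 nm read; normalized to DMSO and 10 uM DA3003; Hill fit.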

C[C@H](N)C(=O)N[C@@H](Cc1ccc(O)cc1)C(=O)N1CCC[C@H]1C(=O)NCC(=O)N[C@@H](CCCCN)C(=O)N[C@@H](Cc1ccccc1)C(N)=O
inactive: activity change, negative = inhibition [1] -6.9% [at 9.73 µM] | activity change, negative = inhibition [2] 3.15% [at 11.6 µM] | activity change, negative = thiol reactive [3] -3.19% [at 11.5 µM] | activity, negative = inhibition [4] 4.39% [at 11.6 µM] | redox activity (% of DA3003) [5] -3.11% [at 11.5 µM]

CC(=O)O[C@@H]1C[C@H](O)[C@@]23CO[C@H](O)[C@]1(C)C2C[C@@H](O)[C@]1(C)C3C(=O)[C@H](OC(C)=O)[C@@]2(C)[C@H](c3ccoc3)C[C@H]3O[C@]321 (stereo not given in full)
inactive: Potency [1] | Potency [2] | Potency [3] | Potency [4] | Potency [5]

O=C(Nc1ccc(-c2ccncc2)cc1)N[C@H](CO)c1ccccc1
inactive: Potency [1] | Potency [2] | Potency [3] | Potency [4] | Potency [5]

CCCCc1ccc(C(=O)Nc2cc(-c3ccc(Cl)cc3)nn2-c2ccc(Cl)cc2)cc1
inactive: Potency [1] | Potency [2] | Potency [3] | Potency [4] | Potency [5]

COC(=O)CC(O)C1OC(c2ccccc2)C(O)C1O (stereo not given)
inactive: Potency [1] | Potency [2] | Potency [4] | Potency [5]
active: Potency [3] 8.44 µM

C=CC1(C)C=C2CCC3C(C)(C)C(O[C@@H]4O[C@@H](CO)[C@H](O)[C@H]4O)CCC3(C)C2CC1O[C@@H]1O[C@H](C)[C@H](O)[C@H](O)[C@H]1O (stereo not given in full)
inactive: Potency [1] | Potency [2] | Potency [3] | Potency [4] | Potency [5]

CC1(C)C[C@H](O)C[C@@]2(C)OC(=O)C=C12
active: Potency [3] 39.8 µM
inactive: Potency [1] | Potency [2] | Potency [4] | Potency [5]

C=CC(C)(CC/C=C(\C)C(=O)OC)OC1OC(COC(=O)CC(C)(O)CC(=O)O)C(OC2OC(CO)C(O)C(O)C2O)C(O)C1O (stereo not given)
inactive: Potency [1] | Potency [2] | Potency [3] | Potency [4] | Potency [5]

COc1cc2c(cc1O)CC[C@H]1[C@@H]2CC[C@]2(C)[C@H](O)CC[C@@H]12
inactive: Potency [1] | Potency [2] | Potency [3] | Potency [4] | Potency [5]

COc1cc2occc2c(O[C@@H]2O[C@H](CO)[C@@H](O)[C@H](O)[C@H]2O)c1CCC(=O)O
active: Potency [1] 11.1 µM | Potency [3] 5.19 µM
inactive: Potency [2] | Potency [4] | Potency [5]

CC(C)CC(=O)O[C@@H]1OC=C(CO[C@@H]2O[C@H](CO)[C@@H](O)[C@H](O)[C@H]2O)[C@H]2[C@@H]3O[C@H]3[C@@](O)(CO)[C@@H]12
inactive: Potency [1] | Potency [2] | Potency [3] | Potency [4] | Potency [5]

CC(O)c1cc(C(=O)N[C@@H](C)Cn2ccc(-c3ccc(C#N)c(Cl)c3)n2)n[nH]1 (stereo not given in full)
inactive: Potency [1] | Potency [2] | Potency [3] | Potency [4] | Potency [5]

O=C(COc1cccc2c(=O)[nH]ccc12)c1ccccc1
inactive: Potency [1] | Potency [2] | Potency [3] | Potency [4] | Potency [5]

COc1ccc(/C=C/C(=O)O[C@@H]2[C@@H](O)[C@@H](O)[C@H](O[C@@H]3C=C(CO)[C@H]4[C@H](O[C@@H]5O[C@H](CO)[C@@H](O)[C@H](O)[C@H]5O)OC=C[C@H]43)O[C@H]2C)cc1O
active: Potency [3] 3.98 µM
inactive: Potency [1] | Potency [2] | Potency [4] | Potency [5]

COc1cc([C@H]2c3cc(O)c(OC)cc3C[C@@H](CO[C@@H]3O[C@H](CO)[C@@H](O)[C@H](O)[C@H]3O)[C@@H]2CO)ccc1O
inactive: Potency [1] | Potency [2] | Potency [4] | Potency [5]
active: Potency [3] 8.22 µM

COc1ccc(C(=O)Nc2ncc(-c3ccc(C(=O)O)cc3)s2)cc1
inactive: Potency [1] | Potency [3] | Potency [4] | Potency [5]
active: Potency [2] 2.69 µM

CCC(O)(C(=O)OCc1ccccc1NC(=O)CCC(=O)O)C(C)O (stereo not given)
inactive: Potency [1] | Potency [2] | Potency [3] | Potency [4] | Potency [5]

C=CC1(C)CC(OC(=O)/C(C)=C\COC(C)=O)C(C(=C)C(=O)O)C(O)C1C(=C)CO (stereo not given)
inactive: Potency [1] | Potency [2] | Potency [3] | Potency [4] | Potency [5]

CC(=O)c1cc(C(=O)N[C@@H](C)Cn2ccc(-c3ccc(C#N)c(Cl)c3)n2)[nH]n1
inactive: Potency [1] | Potency [2] | Potency [3] | Potency [4] | Potency [5]

C[C@@H]1N[C@H]2N(C1=O)c1ccccc1[C@@]2(O)C[C@@H]1C(=O)N[C@@H](C)c2nc3ccccc3c(=O)n21
inactive: Potency [1] | Potency [2] | Potency [3] | Potency [4] | Potency [5]

Cc1cn(C2C=CC(CO)O2)c(=O)[nH]c1=O (stereo not given)
inactive: Potency [1] | Potency [2] | Potency [3] | Potency [4] | Potency [5]

CCCC1(c2ccccc2)NC(=O)N(CC(=O)N(C)Cc2c(F)cccc2Cl)C1=O (stereo not given)
inactive: Potency [1] | Potency [2] | Potency [3] | Potency [4] | Potency [5]

O=C(CCc1nnc2n(Cc3ccc(Cl)cc3)c(=O)c3ccccc3n12)NCCC1=CCCCC1
inactive: Potency [1] | Potency [2] | Potency [3] | Potency [4] | Potency [5]
